Inconclusive results are not listed. A call without a number means that no potency is given here. Calls of active or inactive are those of the source. Calls follow the shape of the dose curve; as a rule, active = well fitted inhibition curve with a large enough effect in the repeat runs; inconclusive = weak or mixed curves; inactive = no such curve, though single readings can be large or run the other way.
The molecules below were run against Cytochrome P450 2C19 (Homo sapiens) (UniProt P33261) (assay: Cytochrome P450 Family 2 Subfamily C Member 19 (CYP2C19) small molecule antagonists: luciferase reporter qHTS assay (AID 1671197; also: nearly all actives have a fitted effect of over 65% in size)). Settings: P450-Glo CYP2C19 enzyme, luciferin luminescence, 1 h; series mostly up to 52.9 µM.
Sequence of Cytochrome P450 2C19 (Homo sapiens) (P33261 whole entry, looked up): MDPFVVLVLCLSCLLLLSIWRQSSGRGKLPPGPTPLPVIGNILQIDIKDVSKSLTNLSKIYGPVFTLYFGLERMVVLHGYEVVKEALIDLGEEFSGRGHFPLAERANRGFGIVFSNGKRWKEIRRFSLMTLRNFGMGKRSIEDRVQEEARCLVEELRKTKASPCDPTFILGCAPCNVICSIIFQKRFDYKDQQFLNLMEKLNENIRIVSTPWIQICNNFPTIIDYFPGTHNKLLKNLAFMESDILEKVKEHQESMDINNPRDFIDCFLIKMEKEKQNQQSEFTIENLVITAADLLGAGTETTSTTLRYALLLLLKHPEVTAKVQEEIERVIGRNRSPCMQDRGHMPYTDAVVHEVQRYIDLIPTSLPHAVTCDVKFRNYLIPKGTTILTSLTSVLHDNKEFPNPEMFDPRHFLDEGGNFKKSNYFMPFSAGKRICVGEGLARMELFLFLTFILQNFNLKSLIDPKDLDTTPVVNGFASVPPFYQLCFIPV
From the text: National Center for Advancing Translational Sciences [NCATS]
U.S. Environmental Protection Agency [EPA]
National Institutes of Environmental Health Sciences [NIEHS]
National Toxicology Program [NTP]
U.S. Food and Drug Administration [FDA]
Cytochrome P450 (CYP) enzymes are membrane-bound hemeproteins that play a key role in metabolism of drugs and xenobiotics. Evaluation of the effect of chemicals on CYP isozymes is useful to minimize the adverse drug reactions and toxicities in drug development process. Tox21 chemicals were tested for their effect on CYP enzyme activities by using P450-Glo (TM) screening systems (Promega Corporation, Madison, WI). These systems provide a luminescent method containing proluciferin substrates and are converted to luciferin products by CYP isozymes. The luciferin products formed are detected with a luciferin detection reagent, and the amount of light produced is proportional to CYP activity. P450-Glo (TM) CYP2C19 screening system (Catalog. No. V9880) was used to detect the compounds that interfere in CYP2C19 activity. The positive control compound used for CYP2C19 assay is ketoconazole (Sigma-Aldrich, St. Louis, MO).
Tox21 Assay Protocol Summary:
Two ul of enzyme-substrate mix was dispensed into medium binding white/solid 1536-well plates (Greiner Bio-One North America Inc., Monroe, NC) using a BioRaptr Flying Reagent Dispenser (FRD, Beckman Coulter, Brea, CA). Compounds dissolved in DMSO and positive control (ketoconazole) were transferred to the assay plates at 23 nl using a Pintool station (Wako, San Diego, CA). The assay plates were incubated at room temperature for 10 min. Then 2 ul of NADPH regeneration solution was added to each well of the assay plates using an FRD and incubated at 37C for 1 h. The reaction was stopped by adding 4 ul of detection reagent using an FRD and after 20 min incubation at room temperature the luminescence signal was measured using a ViewLux plate reader (Perkin Elmer, Shelton, CT). Data were expressed as relative luminescence units.
`c1csc(SSc2cccs2)c1` was tested, and the Potency was 5.03 µM (active).
In the case of `CN1C(=O)c2ccccc2C1=O`, the Potency is reported as 79.6 µM (active).
`CCC(C)(C)OC` was tested, and the Potency was “inactive”.
In the case of `CC(=O)[C@H]1[C@H](C#N)C[C@H]2[C@@H]3CC=C4C[C@@H](O)CC[C@]4(C)[C@H]3CC[C@@]21C`, the Potency is reported as “inactive”.
`O=C(Nc1cccc2c(=O)cc(-c3nn[nH]n3)oc12)c1ccc(OCCCCc2ccccc2)cc1` was tested, and the Potency was “inactive”.
For `Cc1cc2c(OCC(CNC(C)(C)C)OC(=O)c3ccccc3)cccc2[nH]1` (stereo not given), the Potency was 38.9 µM (active).
For `CCCC(=O)C(=O)O`, the Potency was “inactive”.
For `CCCCN(CCN(CCCC)C(=O)N1CCOCC1)C(=O)N1CCOCC1`, the Potency was “inactive”.
For `C=C/C(C)=C/C/C=C(\C)CCC=C(C)C`, the Potency was 31.7 µM (active).
`N#CCc1ccc(Cl)cc1Cl` was tested, and the Potency was 79.6 µM (active).
With `COc1ccccc1N1CCN(CCCCNC(=O)c2ccc(-c3ccc(C(C)=O)cc3)cc2)CC1` the Potency was “inactive”.
In the case of `O=C1c2ccccc2C(=O)C1(O)O`, the Potency is reported as 71.4 µM (active).
In the case of `Cc1cc(O)c(C)c(C)c1O`, the Potency is reported as “inactive”.
With `O=C(/C=C/c1ccc(O)c(O)c1)O[C@@H]1C[C@@](OC(=O)/C=C/c2ccc(O)c(O)c2)(C(=O)O)C[C@@H](O)[C@@H]1O` the Potency was 12.3 µM (active).
In the case of `Cc1cc(C)cc(N)c1`, the Potency is reported as 7.19 µM (active).
For `c1ccc(C[n+]2cccc3ccccc32)cc1`, the Potency was 39.9 µM (active).
`CC[C@]1(O)C[C@H]2CN(CCc3c([nH]c4ccccc34)[C@@](C(=O)OC)(c3cc4c(cc3OC)N(C=O)[C@H]3[C@@](O)(C(=O)OC)[C@H](OC(C)=O)[C@]5(CC)C=CCN6CC[C@]43[C@@H]65)C2)C1` was tested, and the Potency was “inactive”.
`C[C@H]1C[C@H](O)c2ccsc2S1(=O)=O` was tested, and the Potency was “inactive”.
For `Cc1cccc(O)c1N`, the Potency was 40.3 µM (active).
With `COC(=O)CS` the Potency was “inactive”.
In the case of `CCCCCCCCCCCCCCN(CCO)CCO`, the Potency is reported as 79.6 µM (active).
With `COC(=O)CCS` the Potency was 70.4 µM (active).
`CCCCCCCCC(CCCCCC)C(=O)O` (stereo not given) was tested, and the Potency was 35.6 µM (active).
`c1cc(N(CC2CO2)CC2CO2)ccc1Cc1ccc(N(CC2CO2)CC2CO2)cc1` (stereo not given) was tested, and the Potency was 63.3 µM (active).
With `Cc1c(C)c2c(c(C)c1OC(=O)CCC(=O)OCCO)CC[C@@](C)(CCC[C@H](C)CCC[C@H](C)CCCC(C)C)O2` the Potency was “inactive”.
In the case of `CC(C)(c1ccccc1)c1ccccc1`, the Potency is reported as “inactive”.
In the case of `O=Cc1c2ccccc2c(Cl)c2ccccc12`, the Potency is reported as “inactive”.
`CCOC(=O)c1ccccc1C(=C1C=C(Br)C(=O)C(Br)=C1)c1cc(Br)c(O)c(Br)c1` was tested, and the Potency was “inactive”.
In the case of `CCOc1cccc(-n2cc(C(=O)N3CCN(c4cc(C(=O)O)c5ccccc5c4)CC3)nc2-c2ccc(C)cc2)c1`, the Potency is reported as 53.8 µM (active).
For `C=C(C)C(=O)OCCOCCOC(=O)C(=C)C`, the Potency was 8.94 µM (active).
In the case of `CC1(C)[C@H](C(=O)O)N2C(=O)C[C@H]2S1(=O)=O`, the Potency is reported as 30.9 µM (active).
`CN1C(C(=O)Nc2ccccn2)=C(O)c2sccc2S1(=O)=O` was tested, and the Potency was “inactive”.
In the case of `Cc1ccc(OC(=O)c2ccccc2O)cc1`, the Potency is reported as “inactive”.
For `Oc1cccc(O)c1O`, the Potency was 70.4 µM (active).
`CC(=O)OCC(=O)NCCCOc1cccc(CN2CCCCC2)c1` was tested, and the Potency was “inactive”.
In the case of `CC(=O)Oc1ccc([N+](=O)[O-])cc1CCl`, the Potency is reported as “inactive”.
For `C[C@H]1c2cccc(O)c2C(O)=C2C(=O)[C@]3(O)C(O)=C(C(N)=O)C(=O)[C@@H](N(C)C)[C@@H]3[C@@H](O)[C@@H]21`, the Potency was “inactive”.
In the case of `CC(C)(C)CC(=O)OCC(=O)[C@@]1(O)CC[C@H]2[C@@H]3CCC4=CC(=O)C=C[C@]4(C)[C@H]3[C@@H](O)C[C@@]21C`, the Potency is reported as 9.77 µM (active).
With `CC(C)=CCC/C(C)=C/CC/C(C)=C/CCC(=O)OC/C=C(\C)CCC=C(C)C` the Potency was “inactive”.
In the case of `O=C(CCCN1CC=C(n2c(=O)[nH]c3ccccc32)CC1)c1ccc(F)cc1`, the Potency is reported as “inactive”.

Reference: PubChem BioAssay (Tox21)
Potency is read from the fitted curve at half-maximal effect.
